Compound activity as filed in PubChem BioAssay.
Compounds with a hit are over-represented: about 21% of the library has one in this group of screens.
NS1 function inh – blocks influenza NS1 protein function; AID 2326; actives 0.4% (n = 270,000); Potency, µM (doses to about 46.1 µM), without a hit: at the highest dose activity, positive = more growth; further: potency means the concentration at half of the fitted maximal effect; actives are rising curves; nearly all actives have a fitted effect of over 50% in size
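Compounds were scored for reversing the slow growth caused by influenza A NS1 in S. cerevisiae, measured by optical density at 600 nm. Assay medium contained 2% galactose at pH 6.0; NS1-free yeast of the same strain were the positive control.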
Pf growth 96h – inhibits malaria parasite growth, 96 h. P. falciparum luciferase reporter growth, 96 h. Potency, µM (series often up to 28.7 µM), without a hit: top-dose activity change, negative = inhibition, actives largely listed as inhibitors. actives 6.9% (n = 320,000). AID 504834; active means well fitted inhibition curve with a large enough effect; inconclusive means small, poorly fitted or top-dose-only effect, or another doubt; inactive means no such curve, though single readings can be large or run the other way; further: potency means the concentration at half of the fitted maximal effect; on the % scale 0 is the no-effect control and ±100 the full control effect
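P. falciparum expressing integrated firefly luciferase, in erythrocytes at 2% hematocrit, 0.05% parasitemia, incubated with compounds 96 h at 37 C, 5% CO2. Growth inhibition read as loss of luminescence; two-generation exposure targets delayed-death apicoplast inhibitors.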
Shiga toxin inh – inhibitors of Shiga toxin in Vero cells; Vero cells, Shiga toxin protein synthesis inhibition reporter; inhibition, % at 38.7 µM; actives 9.2% (n = 290,000); in the data active means inhibition mostly above about 28%, no sharp cut-off; inactive means mostly below about 43%; further: 0% is about no effect
Pf growth 48h – P. falciparum growth inhibition at 48 hours (one generation). P. falciparum luciferase growth in erythrocytes, 48 h. Potency, µM (series often up to 28.7 µM), without a hit: at the highest dose activity change, negative = inhibition, most hits filed as inhibitors. actives 5.9% (n = 310,000); active means well fitted inhibition curve with a large enough effect; inconclusive means small, poorly fitted or top-dose-only effect, or another doubt; inactive means no such curve, though single readings can be large or run the other way; further: potency means the concentration at half of the fitted maximal effect; on the % scale 0 is the no-effect control and ±100 the full control effect
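Firefly luciferase activity from engineered P. falciparum reports growth; inhibitors lower the luminescent signal. Cultures contained 2% hematocrit erythrocytes at 0.1% final parasitemia.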
CHX counter – counter-screen hit for Shiga toxin inhibitors, cycloheximide. cell reporter, cycloheximide protein synthesis inhibition counterscreen. actives 12% (n = 300,000). AID 2314. max response, %; in the data active means max response mostly above about 13%, no sharp cut-off; inactive means mostly below about 14%; further: read at 38.3 µM for the half of the compounds with a filed dose; 0% is about no effect
SARS PLpro yeast – inhibitors of SARS-CoV papain-like protease in yeast. S. cerevisiae expressing SARS-CoV PLpro, growth rescue. Potency, µM (doses to about 32.9 µM), without a hit: at the highest dose activity, positive = growth rescue, actives largely listed as activators. actives 0.19% (n = 330,000). AID 485353; further: potency means the concentration at half of the fitted maximal effect; 0% is about no effect; nearly all actives have a fitted effect of over 55% in size
Starred values were filed as active, the others as inactive; ? = inconclusive; / = no result given. Unless noted, the call rests on the fitted dose curve.

SMILES	NS1 function inh	Pf growth 96h	Shiga toxin inh	Pf growth 48h	CHX counter	SARS PLpro yeast
CCCc1[nH]nc2c1C(c1ccc(OCCN3CCOCC3)c(OC)c1)C(C#N)=C(N)O2 (stereo not given)	-2.5%	-6.2%	54.2*	27.9%	49.3*	-11.5%
Cc1cc(C)n(-c2nnc(C)n2/N=C/c2ccccc2OCc2ccccc2Cl)n1	-54.9%	-22.7%	-4.2	?	-0.8	-17.7%
C(=N/N1CCN(c2ccccc2)CC1)/c1ccncc1	-2.2%	-22.3%	29.4*	6.7%	17.0*	-1.9%
CSc1nnc(-c2ccc(Br)s2)n1C	-5.2%	-3.9%	68.8*	13.8%	46.5*	-3.9%
CCOC(=O)N1CCN(C(=O)CN(C2CCCCC2)S(=O)(=O)c2ccc(Cl)cc2)CC1	-6.4%	?	-17.8	/	0.5	3.4%
Cc1nc(CNC(=O)c2ccccc2OC2CCN(S(C)(=O)=O)CC2)cs1	3.5%	?	15.4	15.3%	11.7	0.5%
